Results filed as inconclusive are left out. Active and inactive are the calls of the source. Calls follow the shape of the dose curve; as a rule, active = well fitted curve in the direction sought with a large enough effect; inconclusive = small, poorly fitted or top-dose-only effect, or another doubt; inactive = no such curve, though single readings can be large; an effect the other way counts as inactive or inconclusive.
What was measured:
[1] = qHTS of pediatric cancer cell lines to identify multiple opportunities for drug repurposing: Primary screen for SK-N-SH cells (AID 1347098); also: nearly all actives have a fitted effect of over 65% in size; also: potency is read from the fitted curve at half-maximal effect
In short: (§1)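 Cells (500-1,000/well) rested 5 h, then received compounds for 48 h; metabolically active cells were measured by CellTiter-Glo luminescence. Final concentrations spanned up to 46 µM (MIPE, 11-point) or 0.59 nM-46 µM (NPC, 8-point) in primary screens, 11-point in follow-ups.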

[2] = qHTS of pediatric cancer cell lines to identify multiple opportunities for drug repurposing: Primary screen for NB1643 cells (AID 1347099); also: nearly all actives have a fitted effect of over 50% in size; also: potency is read from the fitted curve at half-maximal effect
In short: (§2)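 ATP-based luminescence (CellTiter-Glo) quantifies viability after a 48-hour exposure. Compounds are dosed across 8 or 11 final concentrations; DMSO and 2.3 µM bortezomib serve as controls.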

[3] = qHTS of pediatric cancer cell lines to identify multiple opportunities for drug repurposing: Primary screen for LAN-5 cells (AID 1347100)
In short: as §1

[4] = qHTS of pediatric cancer cell lines to identify multiple opportunities for drug repurposing: Primary screen for BT-12 cells (AID 1347101); also: nearly all actives have a fitted effect of over 25% in size; also: potency is read from the fitted curve at half-maximal effect
In short: as §1

[5] = qHTS of pediatric cancer cell lines to identify multiple opportunities for drug repurposing: Primary screen for Rh18 cells (AID 1347102); also: nearly all actives have a fitted effect of over 65% in size; also: potency is read from the fitted curve at half-maximal effect
In short: as §1

[6] = qHTS of pediatric cancer cell lines to identify multiple opportunities for drug repurposing: Primary screen for OHS-50 cells (AID 1347103); also: nearly all actives have a fitted effect of over 40% in size; also: potency is read from the fitted curve at half-maximal effect
In short: as §1

[7] = qHTS of pediatric cancer cell lines to identify multiple opportunities for drug repurposing: Primary screen for MG 63 (6-TG R) cells (AID 1347105); also: nearly all actives have a fitted effect of over 50% in size; also: potency is read from the fitted curve at half-maximal effect
In short: as §2

[8] = qHTS of pediatric cancer cell lines to identify multiple opportunities for drug repurposing: Primary screen for control Hh wild type fibroblast cells (AID 1347106); also: nearly all actives have a fitted effect of over 55% in size; also: potency is read from the fitted curve at half-maximal effect
In short: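 Viability after 48 h compound treatment at 37C, 500-1,000 cells/well, read as ATP luminescence with CellTiter-Glo. Primary screens used 11-point (MIPE, 0.78 nM-46 µM) or 8-point (NPC, 0.59 nM-46 µM) final concentrations; follow-up screens used 11-point dilutions.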

[9] = qHTS of pediatric cancer cell lines to identify multiple opportunities for drug repurposing: Primary screen for Rh30 cells (AID 1347107); also: series mostly up to about 46 µM; nearly all actives have a fitted effect of over 75% in size
In short: as §1

[10] = qHTS of pediatric cancer cell lines to identify multiple opportunities for drug repurposing: Primary screen for RD cells (AID 1347104); also: nearly all actives have a fitted effect of over 55% in size; also: potency is read from the fitted curve at half-maximal effect
In short: as §2

Measured: Potency

CN(C)CCc1c[nH]c2ccc(O)cc12
inactive: [1] | [2] | [3] | [4] | [5] | [6] | [7] | [8] | [9]

CCC1(c2ccccc2)CCC(=O)NC1=O (stereo unspecified)
inactive: [1] | [2] | [3] | [4] | [5] | [6] | [10] | [7] | [8] | [9]

COc1cc(CC(C)N)cc2c1OCO2 (stereo unspecified)
inactive: [1] | [2] | [3] | [4] | [5] | [10] | [7] | [8] | [9]

c1ccc2c(c1)Sc1ccccc1N2CC1CN2CCC1CC2 (stereo unspecified)
active: [1] 27.3 µM | [2] 23.7 µM | [4] 15.5 µM | [5] 23.7 µM | [6] 19.5 µM | [10] 15 µM | [7] 21.1 µM | [8] 23.7 µM

CN(C)CCc1c[nH]c2ccccc12
inactive: [1] | [2] | [3] | [4] | [5] | [10] | [7] | [8] | [9]

COc1cc(C[C@@H](C)N)c(OC)cc1C
inactive: [1] | [2] | [3] | [5] | [10] | [7] | [8] | [9]

CCCN(CCC)CCc1c[nH]c2ccccc12
inactive: [1] | [2] | [3] | [4] | [5] | [7] | [8] | [9]

CC(C)=C[C@@H]1[C@@H](C(=O)OCc2coc(Cc3ccccc3)c2)C1(C)C
inactive: [1] | [2] | [3] | [4] | [5] | [10] | [8] | [9]

NC1(c2ccccc2)CCCCC1
inactive: [1] | [2] | [3] | [5] | [7] | [8] | [9]

C[N+](C)(C)CCOC(=O)C(O)(c1ccccc1)c1ccccc1
inactive: [1] | [2] | [3] | [4] | [5] | [6] | [10] | [7] | [8] | [9]

CCN(CC)C(C)C(=O)c1ccccc1 (stereo unspecified)
inactive: [1] | [2] | [3] | [4] | [5] | [6] | [10] | [7] | [8] | [9]

CCOP(=S)(OCC)O/N=C(\C#N)c1ccccc1
inactive: [1] | [2] | [3] | [4] | [5] | [6] | [10] | [7] | [8] | [9]

CCCOC(=O)Cc1ccc(OCC(=O)N(CC)CC)c(OC)c1
inactive: [1] | [2] | [3] | [4] | [5] | [6] | [10] | [7] | [8] | [9]
